Source: PubChem BioAssay (NCATS)
Results filed as inconclusive are left out. Activity calls are given as the source filed them. Unless noted, calls follow the shape of the dose curve; as a rule, active = well fitted curve in either direction with a large enough effect (not every such curve was filed as active); inconclusive = small, poorly fitted or top-dose-only effect, or another doubt; inactive = flat fitted curve, though single readings scatter.

Tests used:
[1] = target: Lysosomal acid glucosylceramidase (Homo sapiens) (UniProt P04062); test: Glucocerebrosidase-p2 (AID 348; in the data active = potency below about 10 µM; also: potency is read from the fitted curve at half-maximal effect); settings: purified GBA, blue fluorogenic substrate, 40 min
In short: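 Compounds titrated from 0.6 nM upwards against 0.2 nM enzyme in pH 5.9 citric acid/KH2PO4, taurocholate, tween-20; blue fluorogenic substrate 80 uM, 40 min room temperature, stopped and read Ex 365/Em 440 for AC50.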

[2] = AP1 Signaling Pathway (AID 357); settings: ME-180 AP-1-bla reporter, EGF-induced, beta-lactamase ratio, 5 h; at 7.69 µM (top of the series) unless noted;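 also: ME-180 reporter cells stimulated with EGF at its EC50 level; % is scaled to controls: 0 for no effect and ±100 for the full control effect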
In short: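 Titration-series screen for positive or negative modulators of EC50 EGF-induced signaling in ME-180 cells carrying an AP-1-driven beta-lactamase reporter. After 5 hours at 37 degrees Celsius, CCF4 460nm/530nm emission ratio gave %Activity; AC50 values derived.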

[3] = NFAT Signaling Pathway (AID 444); settings: Jurkat NFAT-bla M1, carbachol, beta-lactamase ratio, 5 h; at 7.69 µM (top of the series) unless noted;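 also: carbachol stimulus at about its EC50 of 1 µM final; % is scaled to controls: 0 for no effect and ±100 for the full control effect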
In short: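 Jurkat cells with NFAT-driven β-lactamase reporter and co-expressed M1 receptor, stimulated with carbachol (final 1 uM, ~EC50), compound titration, 5 h at 37 °C. CCF4 loaded 1 h at RT; 460/530 nm ratio gave %activity and AC50.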

[4] = Stat Signaling Pathway (AID 446); settings: ME-180 SIE beta-lactamase reporter, IL-6 stimulated, 5 h; at 7.69 µM (top of the series) unless noted;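 also: ME-180 cervical cancer cells given 40 pM IL-6 alongside compound; SIE-controlled beta-lactamase reporter measured as 460/530 nm FRET emission ratio; % is scaled to controls: 0 for no effect and ±100 for the full control effect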
In short: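 Reporter line: ME-180 cervical carcinoma, SIE-beta-lactamase. Treatment: compound with 40 pM IL-6, 5 hrs, 37 C, in low-serum OPTI-MEM with 10 mM HEPES pH 7.3. Detection: 460/530 nm fluorescence.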

[5] = target: Glucocorticoid receptor (Homo sapiens) (UniProt P04150); test: GR-EFC Redistribution (AID 451; calls by dose curve; also: potency is read from the fitted curve at half-maximal effect); settings: CHO-K1 GR-EFC translocation, beta-gal luminescence, 2 h
In short: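 CHO-K1 cells expressing nuclear EA and GR-ED fragments of b-gal; compounds titrated up to 46 uM final, 2 h at 37 C. GR nuclear translocation read as complemented b-gal luminescence after 1 h RT detection.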

[6] = target: Mitogen-activated protein kinase 10 (Mus musculus) (UniProt Q61831); test: JNK3 AlphaScreen Assay (AID 530); settings: JNK3 lysate, c-Jun phosphorylation; series mostly up to 57.1 µM;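 also: kinase came from lysate of stimulated human HepG2 cells; signal reports phosphorylation of biotinylated GST-cJun 1-79 at Ser73 with 10 µM ATP; % is scaled to controls: 0 for no effect and ±100 for the full control effect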
In short: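 Pre-activated (IL-1β/TNFα) JNK3 in HepG2 lysates phosphorylates biotin-GST-cJun(1-79), 10 uM ATP; anti-phospho-cJun(Ser73) AlphaScreen read at room temperature, pH 7.6 Tris buffer. Compounds pre-incubated 15 min as titrations.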

[7] = target: Cytochrome P450 3A4 (Homo sapiens) (UniProt P08684); test: qHTS Assay for Activators of Cytochrome P450 3A4 (AID 885; active = well fitted curve in the direction sought with a large enough effect; an effect the other way counts as inactive or inconclusive; also: nearly all actives have a fitted effect of over 65% in size; also: potency is read from the fitted curve at half-maximal effect); settings: recombinant CYP3A4, Luciferin-PPXE luminescence, 60 min; series mostly up to 57.1 µM
In short: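 Signal was normalized against complete inhibition by 57 uM ketoconazole. The reaction used 20nM CYP3A4 with 25uM Luciferin-PPXE, 10-min compound preincubation and a 60-min NADPH-supported step at RT.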

[8] = Confirmation and Secondary Assay for Modulators of Hemoglobin Beta Chain Splicing at IVS2 654 locus (AID 910; active = well fitted curve in the direction sought with a large enough effect; an effect the other way counts as inactive or inconclusive;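 also: HeLa cells stably carrying EGFP split by mutant beta-globin IVS2-654 intron; % of control where 0% means no effect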); settings: HeLa EGFP-654 splicing reporter, GFP fluorescence, 48 h; series mostly up to 38.3 µM
In short: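 HeLa cells stably expressing EGFP interrupted by β-globin IVS2-654 intron, seeded overnight in Opti-MEM/2% FCS, then treated 2 days at 37 °C. Restored splicing read as total peak GFP intensity per well by laser scanning cytometry (488 nm excitation, 500–520 nm emission); 500 nM antisense PNA as control.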

[9] = Confirmation and Secondary Assay for Modulators of Hemoglobin Beta Chain Splicing at IVS2 705 locus (AID 930; active = well fitted curve in the direction sought with a large enough effect; an effect the other way counts as inactive or inconclusive;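 also: HeLa cells stably expressing the EGFP-705 splicing reporter; GFP fluorescence per well restored by corrected splicing of the IVS2-705 intron in EGFP; % of control where 0% means no effect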); settings: HeLa EGFP-705 splicing reporter, GFP fluorescence, 48 h; series mostly up to 38.3 µM
In short: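 Assay measures total GFP intensity per well in HeLa EGFP-705 cells after 2 days with compound; mis-splicing normally truncates EGFP, so fluorescence indicates corrected splicing.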

[10] = Primary qHTS for small molecule stabilizers of the endoplasmic reticulum resident proteome: Secreted ER Calcium Modulated Protein (SERCaMP) assay (AID 1508630; active = well fitted curve in the direction sought with a large enough effect; an effect the other way counts as inactive or inconclusive; also: % is scaled to controls: 0 for no effect and ±100 for the full control effect); settings: SH-SY5Y GLuc-SERCaMP (Gaussia luciferase released on ER calcium loss) secretion, thapsigargin, luminescence; series mostly up to 38.4 µM
In short: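 GLuc-SERCaMP-expressing SH-SY5Y cells, pretreated 16 h with compound, are challenged with thapsigargin to empty ER calcium stores; after 4 h, coelenterazine is added directly to the medium and luminescence is imaged.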

[11] = target: 3',5'-cyclic-AMP phosphodiesterase 4B (Homo sapiens) (UniProt Q07343); test: qHTS Assay for Inhibitors of PDE-IV (AID 607; active = well fitted activation curve with a large enough effect in the main read-out, with a control signal flat, not every such curve was filed as active; also: % of control where 0% means no effect); settings: HEK293 ACTOne CNG channel cells, membrane potential fluorescence; series mostly up to 22.9 µM
In short: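 Cell-based read-out of cAMP via a modified cyclic nucleotide-gated channel and membrane potential dye (535/590 nm) in HEK293 cells expressing PDE4 endogenously. Compounds tested up to 22.9 uM final; 100 uM RO 20-1724 reference.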

[12] = target: Cytochrome P450 3A4 (Homo sapiens) (UniProt P08684); test: qHTS Assay for Inhibitors and Substrates of Cytochrome P450 3A4 (AID 884; active = well fitted curve in the direction sought with a large enough effect; an effect the other way counts as inactive or inconclusive; also: nearly all actives have a fitted effect of over 50% in size; also: potency is read from the fitted curve at half-maximal effect); settings: recombinant CYP3A4, Luciferin-PPXE luminescence; series mostly up to 57.1 µM
In short: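 20 nM human CYP3A4 with 25 uM Luciferin-PPXE (at KM) in 200 mM KPO4, preincubated 10 min with compound; NADPH regeneration started a 60 min RT reaction. Luciferin detected by luminescence, normalized to 57 uM ketoconazole as full inhibition.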

[13] = target: Cytochrome P450 2D6 (Homo sapiens) (UniProt P10635); test: qHTS Assay for Inhibitors and Substrates of Cytochrome P450 2D6 (AID 891; active = well fitted curve in the direction sought with a large enough effect; an effect the other way counts as inactive or inconclusive; also: potency is read from the fitted curve at half-maximal effect; nearly all actives have a fitted effect of over 60% in size); settings: recombinant CYP2D6, luciferin-ME EGE luminescence; series mostly up to 57.1 µM
In short: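 Human CYP2D6 (5 nM) with 30 uM Luciferin-ME EGE (at Km) in 100 mM KPO4, compound preincubated 10 min, then NADPH regeneration system for 60 min at room temperature. Luciferin read by luminescence; normalized to 1.43 uM quinidine.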

[14] = target: Glucocorticoid receptor (Homo sapiens) (UniProt P04150); test: GR-GFP Redistribution (AID 450;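 active = compounds whose dose series gives a full or clear partial fitted curve of increased nuclear translocation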; also: potency is read from the fitted curve at half-maximal effect); settings: U2OS GR-GFP nuclear translocation, laser cytometry, 2 h
[15] = target: Cytochrome P450 2C9 (Homo sapiens) (UniProt P11712); test: qHTS Assay for Inhibitors and Substrates of Cytochrome P450 2C9 (AID 883; active = well fitted curve in the direction sought with a large enough effect; an effect the other way counts as inactive or inconclusive; also: potency is read from the fitted curve at half-maximal effect; nearly all actives have a fitted effect of over 60% in size); settings: recombinant CYP2C9, luciferin-H luminescence, 60 min; series mostly up to 57.1 µM
In short: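 10nM CYP2C9 + 100uM Luciferin-H (=KM), 25mM KPO4; cpd 10 min 37C; NADPH regen, 60 min 37C; stop/detect with P450 Glo-Buffer 20 min; luminescence. Norm. to 57uM sulphaphenazole as full inhibition.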

[16] = target: Cytochrome P450 2C19 (Homo sapiens) (UniProt P33261); test: qHTS Assay for Inhibitors and Substrates of Cytochrome P450 2C19 (AID 899; active = well fitted curve in the direction sought with a large enough effect; an effect the other way counts as inactive or inconclusive; also: potency is read from the fitted curve at half-maximal effect; nearly all actives have a fitted effect of over 60% in size); settings: recombinant CYP2C19, luciferin-H EGE luminescence; series mostly up to 57.1 µM
In short: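 Luminescent read-out of luciferin formed from Luciferin-H EGE (10uM, equal to KM). Enzyme 5nM in 50mM KPO4; compound added, 10 min at 37C, then NADPH regenerating system for 60 min at 37C. Full inhibition defined by 57uM ketoconazole.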

[17] = qHTS Assay for Identification of Small Molecule Agonists for Hypoxia Response Element Signaling Pathway (AID 914; active = well fitted activation curve with a large enough effect in the signal ratio, with a control signal flat, not every such curve was filed as active; the % refers to the signal ratio; also: % of control where 0% means no effect); settings: ME-180 (cervical carcinoma) HRE-bla reporter, beta-lactamase ratio, CoCl2, 17 h; activation: active compounds read high
In short: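 Compounds in a titration series were added to ME-180 reporter cells alongside an EC50 level of CoCl2. After 17 hours, beta-lactamase activity was read as the 460nm/530nm emission ratio of CCF4, giving AC50 values.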

Chain of Glucocorticoid receptor (Homo sapiens) (P04150 whole entry, looked up, the tested form may be a part): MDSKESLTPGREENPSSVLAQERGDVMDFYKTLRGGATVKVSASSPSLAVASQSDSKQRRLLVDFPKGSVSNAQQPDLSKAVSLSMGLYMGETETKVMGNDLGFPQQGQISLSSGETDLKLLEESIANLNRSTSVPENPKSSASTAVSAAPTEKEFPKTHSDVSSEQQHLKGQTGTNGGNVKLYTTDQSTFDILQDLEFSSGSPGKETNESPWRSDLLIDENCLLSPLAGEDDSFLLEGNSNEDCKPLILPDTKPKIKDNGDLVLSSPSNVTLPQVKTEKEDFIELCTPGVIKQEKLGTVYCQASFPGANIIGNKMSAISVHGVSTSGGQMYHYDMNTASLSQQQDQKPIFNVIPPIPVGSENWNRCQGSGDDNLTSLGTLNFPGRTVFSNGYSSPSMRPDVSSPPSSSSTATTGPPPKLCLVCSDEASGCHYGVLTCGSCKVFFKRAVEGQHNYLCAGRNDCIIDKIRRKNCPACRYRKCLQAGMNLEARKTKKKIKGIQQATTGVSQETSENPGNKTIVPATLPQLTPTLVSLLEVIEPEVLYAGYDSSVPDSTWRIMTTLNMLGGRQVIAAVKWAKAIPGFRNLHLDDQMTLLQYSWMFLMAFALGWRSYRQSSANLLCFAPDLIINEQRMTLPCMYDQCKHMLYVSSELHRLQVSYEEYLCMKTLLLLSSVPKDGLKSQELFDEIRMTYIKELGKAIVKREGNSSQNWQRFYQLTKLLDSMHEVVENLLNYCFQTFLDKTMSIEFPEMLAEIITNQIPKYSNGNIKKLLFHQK
Chain of 3',5'-cyclic-AMP phosphodiesterase 4B (Homo sapiens) (Q07343 whole entry, looked up): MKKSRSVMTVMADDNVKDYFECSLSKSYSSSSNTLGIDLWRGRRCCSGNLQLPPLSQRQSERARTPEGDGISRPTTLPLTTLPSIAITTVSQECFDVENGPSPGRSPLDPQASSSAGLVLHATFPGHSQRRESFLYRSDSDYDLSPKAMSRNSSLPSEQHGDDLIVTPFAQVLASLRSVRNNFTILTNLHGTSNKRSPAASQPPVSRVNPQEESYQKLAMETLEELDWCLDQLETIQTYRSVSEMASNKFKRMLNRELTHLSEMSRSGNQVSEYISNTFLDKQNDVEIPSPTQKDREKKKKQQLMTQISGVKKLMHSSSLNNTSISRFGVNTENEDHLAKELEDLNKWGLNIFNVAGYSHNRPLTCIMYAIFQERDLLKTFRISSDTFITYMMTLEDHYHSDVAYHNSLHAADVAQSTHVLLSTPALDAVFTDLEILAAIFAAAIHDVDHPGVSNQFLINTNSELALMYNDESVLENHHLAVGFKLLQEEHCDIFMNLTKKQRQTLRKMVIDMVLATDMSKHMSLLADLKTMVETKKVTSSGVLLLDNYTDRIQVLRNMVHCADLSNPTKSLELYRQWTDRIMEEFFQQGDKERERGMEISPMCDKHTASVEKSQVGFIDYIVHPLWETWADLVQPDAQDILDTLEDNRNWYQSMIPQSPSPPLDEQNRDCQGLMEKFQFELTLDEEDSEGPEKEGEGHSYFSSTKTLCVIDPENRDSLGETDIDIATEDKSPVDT
Chain of Lysosomal acid glucosylceramidase (Homo sapiens) (P04062 whole entry, looked up): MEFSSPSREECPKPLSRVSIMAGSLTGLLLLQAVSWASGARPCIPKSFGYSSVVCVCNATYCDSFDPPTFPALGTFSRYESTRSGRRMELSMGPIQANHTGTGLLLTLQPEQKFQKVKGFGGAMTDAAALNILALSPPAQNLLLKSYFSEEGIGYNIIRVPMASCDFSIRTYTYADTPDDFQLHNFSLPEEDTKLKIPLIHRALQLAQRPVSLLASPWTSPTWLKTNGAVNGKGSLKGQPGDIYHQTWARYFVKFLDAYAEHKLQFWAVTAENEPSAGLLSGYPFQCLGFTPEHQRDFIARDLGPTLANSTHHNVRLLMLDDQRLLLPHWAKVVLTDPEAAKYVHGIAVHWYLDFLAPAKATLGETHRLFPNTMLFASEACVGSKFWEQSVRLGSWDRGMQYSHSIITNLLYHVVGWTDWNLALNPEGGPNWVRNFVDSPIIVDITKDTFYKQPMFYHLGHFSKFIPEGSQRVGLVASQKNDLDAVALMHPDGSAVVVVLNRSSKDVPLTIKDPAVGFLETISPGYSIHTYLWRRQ
Chain of Cytochrome P450 3A4 (Homo sapiens) (P08684 whole entry, looked up): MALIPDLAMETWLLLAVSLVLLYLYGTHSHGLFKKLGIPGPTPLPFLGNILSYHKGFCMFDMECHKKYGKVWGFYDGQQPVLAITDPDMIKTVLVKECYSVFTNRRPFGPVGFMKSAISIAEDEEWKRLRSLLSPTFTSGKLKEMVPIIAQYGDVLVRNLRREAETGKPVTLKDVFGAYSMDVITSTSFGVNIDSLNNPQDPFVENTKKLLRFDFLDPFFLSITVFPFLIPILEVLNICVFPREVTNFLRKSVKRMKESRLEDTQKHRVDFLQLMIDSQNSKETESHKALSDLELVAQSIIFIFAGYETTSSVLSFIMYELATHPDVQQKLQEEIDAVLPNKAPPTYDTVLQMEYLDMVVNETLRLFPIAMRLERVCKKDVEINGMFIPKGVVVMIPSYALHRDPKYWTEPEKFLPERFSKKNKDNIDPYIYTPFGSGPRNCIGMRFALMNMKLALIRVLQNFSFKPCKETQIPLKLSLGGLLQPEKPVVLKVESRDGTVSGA
Chain of Cytochrome P450 2C19 (Homo sapiens) (P33261 whole entry, looked up): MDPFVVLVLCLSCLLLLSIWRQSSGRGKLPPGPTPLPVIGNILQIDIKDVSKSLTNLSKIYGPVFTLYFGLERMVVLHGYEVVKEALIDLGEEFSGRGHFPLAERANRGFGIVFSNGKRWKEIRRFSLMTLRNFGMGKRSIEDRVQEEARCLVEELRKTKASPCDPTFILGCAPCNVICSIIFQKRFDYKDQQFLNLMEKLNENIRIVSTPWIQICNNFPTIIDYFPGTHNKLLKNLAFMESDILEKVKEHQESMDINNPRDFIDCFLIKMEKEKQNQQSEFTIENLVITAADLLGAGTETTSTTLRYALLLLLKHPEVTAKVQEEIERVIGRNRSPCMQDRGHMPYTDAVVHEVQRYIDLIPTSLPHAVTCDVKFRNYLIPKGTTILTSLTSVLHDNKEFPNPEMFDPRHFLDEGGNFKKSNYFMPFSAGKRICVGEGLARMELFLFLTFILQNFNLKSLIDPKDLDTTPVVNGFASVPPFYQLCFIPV
Chain of Cytochrome P450 2C9 (Homo sapiens) (P11712 whole entry, looked up): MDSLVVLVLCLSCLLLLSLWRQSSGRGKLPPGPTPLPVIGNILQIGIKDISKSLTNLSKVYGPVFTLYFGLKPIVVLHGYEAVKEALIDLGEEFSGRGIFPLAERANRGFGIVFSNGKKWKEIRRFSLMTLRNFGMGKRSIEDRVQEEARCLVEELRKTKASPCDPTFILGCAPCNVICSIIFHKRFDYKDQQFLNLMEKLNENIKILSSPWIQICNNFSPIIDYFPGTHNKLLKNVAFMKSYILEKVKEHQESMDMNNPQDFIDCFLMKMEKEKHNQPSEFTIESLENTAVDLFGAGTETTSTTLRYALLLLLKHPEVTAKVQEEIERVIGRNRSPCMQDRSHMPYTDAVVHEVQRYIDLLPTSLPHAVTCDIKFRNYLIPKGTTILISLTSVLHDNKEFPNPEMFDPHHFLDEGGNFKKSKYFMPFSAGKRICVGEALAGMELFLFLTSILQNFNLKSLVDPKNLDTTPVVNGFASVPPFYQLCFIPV
Chain of Cytochrome P450 2D6 (Homo sapiens) (P10635 whole entry, looked up): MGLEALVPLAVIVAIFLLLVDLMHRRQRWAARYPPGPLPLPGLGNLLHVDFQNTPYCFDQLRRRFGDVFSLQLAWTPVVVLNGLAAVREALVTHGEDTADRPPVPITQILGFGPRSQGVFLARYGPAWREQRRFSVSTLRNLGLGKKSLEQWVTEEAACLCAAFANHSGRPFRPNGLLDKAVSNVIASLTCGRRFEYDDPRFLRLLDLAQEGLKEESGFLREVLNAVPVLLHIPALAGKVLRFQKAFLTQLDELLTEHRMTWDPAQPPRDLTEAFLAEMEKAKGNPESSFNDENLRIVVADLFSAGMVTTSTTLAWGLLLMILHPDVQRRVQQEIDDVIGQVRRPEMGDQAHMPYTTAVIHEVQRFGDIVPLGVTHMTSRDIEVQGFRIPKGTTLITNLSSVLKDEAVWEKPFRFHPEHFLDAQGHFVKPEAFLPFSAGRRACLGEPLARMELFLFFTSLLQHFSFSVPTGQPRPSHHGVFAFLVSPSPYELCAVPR

Cc1cccc(CNc2nc(-c3ccccc3CN(C)C)nc3ccccc23)c1
inactive: Potency [1] > 11.4 µM | activity change, negative = inhibition [2] 20.6% | activity change, negative = inhibition [3] -22.2% | activity, negative = inhibition [4] -0.581% | Potency [5] > 46 µM | Potency [6] | Potency [7] | Potency [8] | outcome [9] | outcome [10]

COC(=O)N1CCC[C@@]2(CCN(Cc3nccs3)C2)C1
inactive: Potency [1] > 11.4 µM | activity change, negative = inhibition [2] 1.72% | activity change, negative = inhibition [3] 14.9% | activity, negative = inhibition [4] -4.13% | Potency [5] > 46 µM | Potency [6] | Potency [11] | outcome [10]

O=S(=O)(c1ccccc1)N1CCC2(CCN(c3ccccc3)CC2)CC1
inactive: Potency [1] > 11.4 µM | activity change, negative = inhibition [2] 6.91% | activity change, negative = inhibition [3] -1.26% | activity, negative = inhibition [4] -14.2% | Potency [5] > 46 µM | Potency [6] | Potency [11] | Potency [7] | outcome [10]

O=C(c1cccc(F)c1)N1CCC2(CC1)CN(C(c1ccccc1)c1ccccc1)C2
inactive: Potency [1] > 11.4 µM | activity change, negative = inhibition [2] 16.8% | activity change, negative = inhibition [3] -27.5% | activity, negative = inhibition [4] -17.5% | Potency [5] > 46 µM | Potency [6] | Potency [11] | outcome [10]

O=C(c1csnn1)N1CCC[C@@]2(CCN(c3ccccc3)C2)C1
inactive: Potency [1] > 11.4 µM | activity change, negative = inhibition [2] -5.43% | activity change, negative = inhibition [3] -8.4% | activity, negative = inhibition [4] -7.17% | Potency [5] > 46 µM | Potency [6] | Potency [11] | outcome [10]

O=S(=O)(c1ccccc1)N1CCC2(CCCN(C(c3ccccc3)c3ccccc3)C2)CC1
active: Potency [12] 2 µM | Potency [13] 0.501 µM
inactive: Potency [1] > 11.4 µM | activity change, negative = inhibition [2] -2.18% | activity change, negative = inhibition [3] -9.54% | activity, negative = inhibition [4] -3.12% | Potency [5] > 46 µM | Potency [6] | Potency [11] | Potency [7] | outcome [10]

N#CCCn1c(=O)cnc2cnc(Nc3ccccc3)nc21
inactive: Potency [1] > 11.4 µM | activity change, negative = inhibition [2] -26.6% | activity change, negative = inhibition [3] -3.19% | Potency [14] > 9.22 µM | Potency [5] > 46 µM | Potency [6] | outcome [10]

O=C(c1cccc(F)c1)N1CCC2(CC1)CN(c1ccccc1)C2
inactive: Potency [1] > 11.4 µM | activity change, negative = inhibition [2] -0.575% | activity change, negative = inhibition [3] 6.14% | activity, negative = inhibition [4] -1.57% | Potency [5] > 46 µM | Potency [6] | Potency [11] | Potency [12] | outcome [10]
active: Potency [7] 7.94 µM

O=S(=O)(c1ccccc1)N1CCC2(CCCN(c3ccccc3)C2)CC1
inactive: Potency [1] > 11.4 µM | activity change, negative = inhibition [2] 17.4% | activity change, negative = inhibition [3] -15.8% | activity, negative = inhibition [4] 7.82% | Potency [5] > 46 µM | Potency [6] | Potency [11] | Potency [7] | outcome [10]
active: Potency [15] 1.26 µM | Potency [12] 3.98 µM | Potency [16] 1.58 µM

CCNc1ncc2nc(-c3cccs3)c(=O)n(-c3ccc(OC)cc3)c2n1
inactive: Potency [1] > 11.4 µM | activity change, negative = inhibition [2] -0.164% | activity change, negative = inhibition [3] -15.9% | Potency [14] > 9.22 µM | Potency [5] > 46 µM | Potency [6] | outcome [10]

COCCn1c(=O)c(-c2ccc(OC)cc2)nc2cnc(Nc3ccccc3)nc21
inactive: Potency [1] > 11.4 µM | activity change, negative = inhibition [2] 6.46% | activity change, negative = inhibition [3] -9.78% | Potency [14] > 9.22 µM | Potency [5] > 46 µM | Potency [6] | Potency [11] | outcome [10]

O=C(c1ccco1)N1CCC2(CCN(Cc3cc(C(F)(F)F)cc(C(F)(F)F)c3)CC2)CC1
inactive: Potency [1] > 11.4 µM | activity change, negative = inhibition [2] -1.98% | activity change, negative = inhibition [3] 2.65% | activity, negative = inhibition [4] 0.499% | Potency [5] > 46 µM | Potency [6] | Potency [11] | activation [17] -7.14% | outcome [10]

O=C(c1cccc(F)c1)N1CCC2(CCCN(c3ccccc3)C2)CC1
inactive: Potency [1] > 11.4 µM | activity change, negative = inhibition [2] -4.36% | activity change, negative = inhibition [3] -1.29% | activity, negative = inhibition [4] -11.8% | Potency [5] > 46 µM | Potency [6] | Potency [11] | Potency [7] | activation [17] -3.27% | outcome [10]
active: Potency [16] 5.01 µM

O=C(Nc1cccc(F)c1)N1CCC2(CC1)CCN(C(=O)c1cccc(F)c1)CC2
inactive: Potency [1] > 11.4 µM | activity change, negative = inhibition [2] -7.86% | activity change, negative = inhibition [3] 3.68% | activity, negative = inhibition [4] -6.46% | Potency [5] > 46 µM | Potency [6] | Potency [11] | outcome [10]

COc1ccc(C(=O)N2CCC[C@@]3(CCN(C(=O)Nc4cccc(F)c4)C3)C2)cc1
inactive: Potency [1] > 11.4 µM | activity change, negative = inhibition [2] -10.8% | activity change, negative = inhibition [3] 2.1% | activity, negative = inhibition [4] -4.78% | Potency [5] > 46 µM | Potency [6] | Potency [11] | outcome [10]

O=C(c1cccc(F)c1)N1CCC[C@@]2(CCN(Cc3ccncc3)C2)C1
active: Potency [12] 3.16 µM
inactive: Potency [1] > 11.4 µM | activity change, negative = inhibition [2] -12% | activity change, negative = inhibition [3] -14.7% | activity, negative = inhibition [4] -0.901% | Potency [5] > 46 µM | Potency [6] | Potency [11] | Potency [7] | outcome [10]
